This note sets out measurements from PubChem BioAssay (NCI).

SMILES strings stand for the structures. The panel holds about 83,000 compounds, 20% with a hit somewhere; the sample as a whole holds those more often.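 Cell lines were cultured in 96-well plates, exposed to a single compound concentration, and assessed for percent growth 48 hours later.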 Activity calls are given as the source filed them. How the source made its calls: active means growth percent below 10; inactive means the rest.

The subject of this assay is HL-60(TB) leukemia. The assay can be described thus: NCI-60 one-dose screen, 48 h (100 = growth as untreated, 0 = no growth, -100 = all killed). The settings on record: 10 µM unless noted.
For the compound `COc1ccc2[nH]cc(-c3nonc3-c3c[nH]c4ccc(Br)cc34)c2c1`, the growth is 76.1% (inactive).

As for `CN(C)Cc1cc(C(C)(C)C)cc(Br)c1O`, the growth was 123% (inactive).

On to `COc1ccc(N=C2CSc3nnc(-c4cc(F)c(Cl)cc4Cl)n3N2)cc1`, for which the growth was -48% (active).

With `Cc1ccc(NC(=O)c2[nH]c(SCCN(C)C)nc2-c2ccc(F)cc2)cc1Nc1ccc2ncn(C)c(=O)c2c1`, the growth was 19.3% (inactive).

Consider `COC(=O)CNS(=O)(=O)c1ccc2c(c1)Cc1cc(S(=O)(=O)NCC(=O)OC)ccc1-2`, for which the growth is 98.5% (inactive).

As to `O=C(O)c1cccc(CN2CCN(c3cc4c(cc3F)c(=O)c(C(=O)O)cn4C3CC3)CC2)c1O`, the growth was 99.4% (inactive).

In the case of `C[C@@H]1COCCN1c1cc(C2([S@](C)(=N)=O)CC2)nc(-c2ccnc3[nH]ccc23)n1`, the growth was -9.62% (active).

As to `CC(=O)O[C@H]1[C@H](CC#CC#CC[C@@H]2C[C@]3(C)[C@H]4CC=C5[C@H]6[C@@H](C)[C@H](C)CC[C@]6(C(=O)NCCCCCCCCN)CC[C@@]5(C)[C@]4(C)CC[C@H]3C(C)(C)[C@H]2OC(C)=O)C[C@]2(C)[C@H]3CC=C4[C@H]5[C@@H](C)[C@H](C)CC[C@]5(C(=O)NCCCCCCCCN)CC[C@@]4(C)[C@]3(C)CC[C@H]2C1(C)C`, the growth is 104% (inactive).

`OC[C@@H](O)C(O[C@@H]1O[C@H](CO)[C@H](O)[C@H](O)[C@H]1O)[C@H](O)[C@@H](O)CO` (stereo not given in full): the growth was 94.9% (inactive).

Regarding `COc1cc(/C=N\NC(=O)CN2CCN(c3cc4c(cc3F)c(=O)c(C(=O)N/N=C/c3ccc(O)c(OC)c3)cn4C3CC3)CC2)ccc1O`, the growth is 75.4% (inactive).

With `O=c1ccc2cc3ccccc3cc2[nH]1`, the growth was 67.7% (inactive).

`OC(c1cccc(-n2ccc(C(F)(F)F)n2)c1)c1cnccc1NC1CCCCCC1` (stereo not given): the growth is -35.7% (active).

As to `COc1ccc(Cl)cc1Nc1nc(C(F)(F)F)ccc1C(=O)NN`, the growth was 23.3% (inactive).

In the case of `Cc1cc2cn3c4cccnc4[nH]c(=O)c3c2cc1C`, the growth was -32.6% (active).

As to `N#CC1(C#N)C(c2cccs2)NC(c2cccs2)C1(C#N)C#N` (stereo not given), the growth was 99% (inactive).

On to `COc1cc(NC2CCCCC2O)c2nc(-c3ccc(Cl)cc3)ccc2c1` (stereo not given), for which the growth is 81.9% (inactive).

Turning to `Cn1cc(-c2nonc2-c2c[nH]c3ccccc23)c2cc(Br)ccc21`, the growth was 38.2% (inactive).

Take `Nc1c(C(=O)Nc2cccc(Cl)c2)sc2nc3c(cc12)C(O)CCC3` (stereo not given): the growth is 2.96% (active).

`CC(C)(C)n1cc(-c2ccnc(NCCCNS(=O)(=O)c3ccc(Br)cc3)c2)c(-c2cccc(O)c2)n1`: the growth was 3.72% (active).

As for `CCCCCCCCCCCCCCCc1ccc(N)c(OC2OC(CO)C(O)C(O)C2O)c1` (stereo not given), the growth is 23% (inactive).

For the compound `CC(=O)O[C@@H]1C2CCC3C(CC[C@@]4(C)C3CC[C@@H]4C(C)N(C)C)[C@@]2(C)CC[C@@H]1NC(=O)C=C(C)C` (stereo not given in full), the growth is -58.8% (active).

As for `CNC(=O)c1ccccc1Sc1ccc2c(/C=C/c3ccccn3)n[nH]c2c1`, the growth is 12.6% (inactive).

For `COc1cc(Cl)cc(-c2nn(-c3cccc(NC(=O)c4ccc(N5CCOCC5)c(C(F)(F)F)c4)c3)cc2-c2ccncc2)c1`, the growth was 2.73% (active).

Regarding `COc1cc(-c2nn(-c3ccc(Br)cc3)cc2CO)ccc1O`, the growth is 74.8% (inactive).

Consider `C[C@H]1[C@H](C)CC[C@]2(C(=O)O)CC[C@]3(C)C(=CC[C@@H]4[C@@]5(C)C/C(=C/c6cccnc6)[C@H](O)C(C)(C)[C@@H]5CC[C@]43C)[C@H]12`, for which the growth is -16.5% [100 µM] (active).

Consider `C=CCn1c(SCC(=O)Nc2ccc(C(=O)/C=C/c3cc(OC)c(OC)c(OC)c3)cc2)nnc1-c1cc(-c2ccc(S(N)(=O)=O)cc2)nc2ccccc12`, for which the growth is 57.5% (inactive).

With `COc1ccc(CCO)cc1`, the growth was 64.3% (inactive).

As to `CN1C(=O)N(C)C2C1NN=c1s/c(=C\c3ccc([N+](=O)[O-])cc3)c(=O)n12` (stereo not given), the growth is 7.14% (active).

With `COc1ccc(C2(O)CCCCC2)cc1`, the growth was 95.6% (inactive).

Turning to `CN1CCN(c2ccc(-c3ccc4ncc(C#N)c(Nc5ccc(F)c(Cl)c5)c4c3)cc2)CC1`, the growth is 22.3% (inactive).

As for `CN1C(=O)N(C)[C@H]2NC(NN)=N[C@H]21`, the growth is 102% (inactive).

With `c1ccc(-c2nc(N3CCNCC3)c3oc(-c4ccccc4)nc3n2)cc1`, the growth is -46.5% (active).

As for `Cc1ccc(Nc2ncnc3c2sc2ncccc23)cc1`, the growth is 71.2% (inactive).

Take `COc1ccc(CNc2nccnn2)cc1`: the growth was 69.9% (inactive).

As to `CSc1nc(-c2ccc(F)cc2)c(C#N)c(N2CCOCC2)n1`, the growth was 79.6% (inactive).

Turning to `Nc1nc(N)c2c(n1)NC(c1cccc(Nc3ccnc4cc(C(F)(F)F)ccc34)c1)CC(c1ccc3c(c1)OCO3)=N2` (stereo not given), the growth was 76.5% (inactive).

As to `COC1NC(Cl)=C(C#N)C(C#N)(C#N)C1(C)C` (stereo not given), the growth is 92.9% (inactive).

Regarding `CC(C)(C)OC(=O)CN1CCc2c(sc3ncnc(N4CCN(c5ccc(F)cc5)CC4)c23)C1`, the growth was 99.5% (inactive).

As for `O=C(N=Nc1c(O)[nH]c2ccccc12)Nc1ccc(Cl)cc1`, the growth is 38.9% (inactive).

Take `O=C1Cc2cc(O)ccc2O1`: the growth is 100% (inactive).
